The values that follow come from PubChem BioAssay.

Each structure is given as a SMILES string. Active and inactive are the calls of the source.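 Rule for the calls, unless noted: active = viability loss from added drug above about 55%, and viability with drug at most 40%, in both replicates (limit read from the data, passing the limit was not always enough); inconclusive = both conditions met in only one replicate; inactive = neither replicate meets both conditions.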

In general, viability refers to a read-out of living cells in per cent, often relative to untreated cells.

A short description of the first experiment: growth inhibitors of H69AR lung tumor, primary screen, human, duplicate replicates (AID 580;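 active = viability at or under a set limit in both replicates, limit being median viability minus 3 SD, cut at about 48% in these data, passing the limit was not always enough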;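 note: 100% = mean luminescence of untreated wells and 0% = no signal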). The conditions noted are these: H69AR lung tumor cells viability, ATP luminescence, 72 h; at 10 µM; hits give low values.
In the case of `O=C(CSc1nnc(-c2cccnc2)o1)Nc1ccccn1`, the viability is 94.4% (inactive).
Still for that read-out and setting: then `CCC1Oc2ccccc2N(CC(=O)Nc2ccc(OC)cc2OC)C1=O` (stereo not given), with 100% (inactive).
On the same count and under the same terms, next, `Cc1cccn2c(=O)c3cc(C(=O)N4CCCc5ccccc54)n(C)c3nc12`: 90.2% (inactive).
On the same count and under the same terms, next, `CCN(CC)CCCn1c(=S)[nH]c2cc(Cl)ccc2c1=O`: 97% (inactive).
`CCCCC(=O)NCCNc1nc2c(c(=O)n(C)c(=O)n2C)n1Cc1ccccc1`: the viability is 94.6% (inactive).
On the same count and under the same terms, then `O=C(C1CCCCC1)N1CCC(c2nc3c(nnn3Cc3c(F)cccc3Cl)c(=O)[nH]2)CC1`, with 71.3% (inactive); and `CCOc1ccc(OCC)c(NC(=O)CN2CCN(C(=O)c3ccco3)CC2)c1`, with 68.8% (inactive).
The same measure, in the same setting: then `CN(C)CCCNC(=O)c1ccc(CN(c2ccccc2)S(C)(=O)=O)cc1`, with 92.1% (inactive); and `Cc1oc(-c2ccc(Cl)cc2)nc1CS(=O)CC(=O)NCCCN(C)C1CCCCC1` (stereo not given), with 87.1% (inactive).
`N#CC1=C(N)OC(c2ccccc2)=C(C#N)C1c1ccc2c(c1)OCO2` (stereo not given): the viability is 93.8% (inactive).
With `O=C1C(C=NCCCn2ccnc2)=C(O)c2ccccc21`, the viability is 99.2% (inactive).
As for `Cc1c(Cl)cccc1N1C(=O)c2ccccc2C1=O`, the viability was 111% (inactive).
Same read-out and setting: next, `CN1C(=O)NC(NC(=O)C2CCCCC2)(C(F)(F)F)C1=O` (stereo not given): 106% (inactive); `CCOC(=O)C1=C(C)Nc2ncnn2C1c1ccccc1F` (stereo not given): 95.6% (inactive).
On the same count and under the same terms, next, `CCC(Oc1ccc2ccccc2c1)C(=O)O` (stereo not given): 80.1% (inactive).
Still for that read-out and setting: next, `C=Cn1c(C(=O)O)cc(CC)c1-c1ccccc1`: 106% (inactive); `CC(=O)N1CCc2cc(S(=O)(=O)NC(C(=O)NCc3ccccc3)C(C)C)ccc21` (stereo not given): 102% (inactive); `COc1ccccc1CN1CCCC(C(=O)N(C)Cc2ccccc2)C1` (stereo not given): 81.1% (inactive).
For `CCOC(=O)c1c(N)sn(-c2ccccc2)c1=S`, the viability was 85.3% (inactive).
As for `Cc1cc(C)c2c(n1)nn1c(N3CCOCC3)cc(C)nc21`, the viability is 87.1% (inactive).
Still for that read-out and setting: next, `CC(C)c1cc(C(=O)NCc2ccco2)no1`: 80.4% (inactive).
Still for that read-out and setting: then `NC(=O)COC(=O)CNC(=O)c1ccc(Cl)cc1`, with 101% (inactive).
As to `Cc1cccc(-c2c3c(=O)n(C)c(=O)n(C)c3cn2-c2ccc(O)cc2)c1`, the viability is 86.6% (inactive).
The same measure, in the same setting: then `Cn1c(SC/C=C/c2ccccc2)nnc1-c1cnccn1`, with 94.3% (inactive).
On the same count and under the same terms, next, `COc1ccc2nc(N3CCC(C)CC3)c(C#N)cc2c1`: 26.8% (active); `CC1(C)CC(=O)C(C#N)=C(NCCCO)C1`: 100% (inactive).
The same measure, in the same setting: then `CCCc1[nH]nc2c1C(c1cccc(OC(=O)c3ccco3)c1)C(C#N)=C(N)O2` (stereo not given), with 95.3% (inactive); and `CC(=O)N(c1ccc(N(C(C)=O)S(=O)(=O)c2cccs2)cc1)S(=O)(=O)c1cccs1`, with 86% (inactive); and `O=C(NCCC1=CCCCC1)N[C@@H](Cc1ccccc1)C(=O)O`, with 108% (inactive).
`COc1ccccc1C(=O)n1nc(-c2ccccc2)nc1N`: the viability is 87.9% (inactive).
As for `O=C(O)COc1ccc2occ(C(=O)c3ccccc3)c2c1`, the viability is 93.9% (inactive).
On the same count and under the same terms, next, `O=C(NCC1CCCO1)C1CCCN(S(=O)(=O)c2cccc3nsnc23)C1` (stereo not given): 98.5% (inactive); `CN1CCN(C(c2cccc(C(F)(F)F)c2)c2nnnn2C(C)(C)C)CC1` (stereo not given): 91.5% (inactive).
Still for that read-out and setting: next, `Nc1nnnn1/N=C/c1ccccc1OCc1ccccc1`: 95.3% (inactive).
Same read-out and setting: then `Cc1ccc(C(=O)C2COC(=O)C2)cc1` (stereo not given), with 85.3% (inactive); and `O=C(CSc1nnc(-c2c[nH]c3ccccc23)o1)N(Cc1ccccc1)c1ccc(F)cc1`, with 82.4% (inactive); and `CC(C)OC(=O)CSc1nnc(-c2ccc(C(C)(C)C)cc2)n1N`, with 88.4% (inactive).
On to `COc1cc(Br)cc(/C=N/c2ncn[nH]2)c1O`, for which the viability was 86.6% (inactive).
Same read-out and setting: next, `CSc1ccccc1N=CC1=C(O)CC(C)(C)CC1=O`: 89.2% (inactive); `CC1(C)CC(CCNC(=O)c2ccco2)CC(C)(C)N1`: 98.8% (inactive).

A short description of the next experiment: reversal of MRP1-mediated doxorubicin resistance, pilot screen, H69AR cells, doxorubicin co-treatment (AID 601). The following applies: H69AR cells + 2 uM doxorubicin, CellTiter-Glo, 72 h; at 10 µM; hits give high values.
Take `O=C(CSc1nnc(-c2cccnc2)o1)Nc1ccccn1`: the differential viability (reversal) was 7.92% (inactive).
With `CCC1Oc2ccccc2N(CC(=O)Nc2ccc(OC)cc2OC)C1=O` (stereo not given), the differential viability (reversal) was 15% (inactive).
Same read-out and setting: then `Cc1cccn2c(=O)c3cc(C(=O)N4CCCc5ccccc54)n(C)c3nc12`, with 1.01% (inactive); and `CCN(CC)CCCn1c(=S)[nH]c2cc(Cl)ccc2c1=O`, with 6.63% (inactive); and `CCCCC(=O)NCCNc1nc2c(c(=O)n(C)c(=O)n2C)n1Cc1ccccc1`, with -4.03% (inactive).
The same measure, in the same setting: then `O=C(C1CCCCC1)N1CCC(c2nc3c(nnn3Cc3c(F)cccc3Cl)c(=O)[nH]2)CC1`, with 48.4% (inactive).
Same read-out and setting: next, `CCOc1ccc(OCC)c(NC(=O)CN2CCN(C(=O)c3ccco3)CC2)c1`: 38.1% (inactive).
As to `CN(C)CCCNC(=O)c1ccc(CN(c2ccccc2)S(C)(=O)=O)cc1`, the differential viability (reversal) is 3.06% (inactive).
On the same count and under the same terms, next, `Cc1oc(-c2ccc(Cl)cc2)nc1CS(=O)CC(=O)NCCCN(C)C1CCCCC1` (stereo not given): 10.8% (inactive); `N#CC1=C(N)OC(c2ccccc2)=C(C#N)C1c1ccc2c(c1)OCO2` (stereo not given): 13.3% (inactive); `O=C1C(C=NCCCn2ccnc2)=C(O)c2ccccc21`: 17.2% (inactive).
Same read-out and setting: then `Cc1c(Cl)cccc1N1C(=O)c2ccccc2C1=O`, with 2.93% (inactive).
On the same count and under the same terms, next, `CN1C(=O)NC(NC(=O)C2CCCCC2)(C(F)(F)F)C1=O` (stereo not given): 6.06% (inactive); `CCOC(=O)C1=C(C)Nc2ncnn2C1c1ccccc1F` (stereo not given): -5% (inactive).
`CCC(Oc1ccc2ccccc2c1)C(=O)O` (stereo not given): the differential viability (reversal) was -1.54% (inactive).
Consider `C=Cn1c(C(=O)O)cc(CC)c1-c1ccccc1`, for which the differential viability (reversal) is 2.8% (inactive).
On the same count and under the same terms, next, `CC(=O)N1CCc2cc(S(=O)(=O)NC(C(=O)NCc3ccccc3)C(C)C)ccc21` (stereo not given): 12.1% (inactive); `COc1ccccc1CN1CCCC(C(=O)N(C)Cc2ccccc2)C1` (stereo not given): 3.71% (inactive); `CCOC(=O)c1c(N)sn(-c2ccccc2)c1=S`: -5.28% (inactive).
Same read-out and setting: next, `Cc1cc(C)c2c(n1)nn1c(N3CCOCC3)cc(C)nc21`: -6.34% (inactive).
The same measure, in the same setting: next, `CC(C)c1cc(C(=O)NCc2ccco2)no1`: 5.93% (inactive).
Regarding `NC(=O)COC(=O)CNC(=O)c1ccc(Cl)cc1`, the differential viability (reversal) was 16.1% (inactive).
Still for that read-out and setting: then `Cc1cccc(-c2c3c(=O)n(C)c(=O)n(C)c3cn2-c2ccc(O)cc2)c1`, with -6.51% (inactive); and `Cn1c(SC/C=C/c2ccccc2)nnc1-c1cnccn1`, with 10.3% (inactive); and `COc1ccc2nc(N3CCC(C)CC3)c(C#N)cc2c1`, with 3.77% (inactive).
Still for that read-out and setting: then `CC1(C)CC(=O)C(C#N)=C(NCCCO)C1`, with -2.31% (inactive); and `CCCc1[nH]nc2c1C(c1cccc(OC(=O)c3ccco3)c1)C(C#N)=C(N)O2` (stereo not given), with 1.18% (inactive); and `CC(=O)N(c1ccc(N(C(C)=O)S(=O)(=O)c2cccs2)cc1)S(=O)(=O)c1cccs1`, with -22.3% (inactive).
Still for that read-out and setting: next, `O=C(NCCC1=CCCCC1)N[C@@H](Cc1ccccc1)C(=O)O`: 14.2% (inactive); `COc1ccccc1C(=O)n1nc(-c2ccccc2)nc1N`: -2.62% (inactive).
As for `O=C(O)COc1ccc2occ(C(=O)c3ccccc3)c2c1`, the differential viability (reversal) is 1.01% (inactive).
Regarding `O=C(NCC1CCCO1)C1CCCN(S(=O)(=O)c2cccc3nsnc23)C1` (stereo not given), the differential viability (reversal) was 14.3% (inactive).
The same measure, in the same setting: next, `CN1CCN(C(c2cccc(C(F)(F)F)c2)c2nnnn2C(C)(C)C)CC1` (stereo not given): 1.82% (inactive); `Nc1nnnn1/N=C/c1ccccc1OCc1ccccc1`: 8.29% (inactive); `Cc1ccc(C(=O)C2COC(=O)C2)cc1` (stereo not given): 3.12% (inactive).
Still for that read-out and setting: next, `O=C(CSc1nnc(-c2c[nH]c3ccccc23)o1)N(Cc1ccccc1)c1ccc(F)cc1`: -14.3% (inactive); `CC(C)OC(=O)CSc1nnc(-c2ccc(C(C)(C)C)cc2)n1N`: 5.61% (inactive); `COc1cc(Br)cc(/C=N/c2ncn[nH]2)c1O`: -17.5% (inactive).
For the compound `CSc1ccccc1N=CC1=C(O)CC(C)(C)CC1=O`, the differential viability (reversal) is -0.87% (inactive).
For the compound `CC1(C)CC(CCNC(=O)c2ccco2)CC(C)(C)N1`, the differential viability (reversal) was 2.95% (inactive).
